Test system: U-2932
Assay: growth inhibition by drug alone (1 - RLU/untreated control) (fraction); higher = stronger inhibition
Details: 177Lu-lilotomab satetraxetan 0 ug/ml
Experimental: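 U-2932 ABC-DLBCL cells were pretreated or not for 18 h with 1 ug/ml 177Lu-lilotomab satetraxetan (600 MBq/mg), washed and seeded (3000 cells/well) on 384-well plates pre-printed with the Selleck Cambridge Cancer Compound library. Viability was read by RealTime-Glo luminescence on days 3-6 after seeding. Effect = 1 - RLU/mean RLU of the 48 untreated no-drug control wells per plate; Bliss score = (M-E)/(1-Fa), with E the expected Bliss-additive effect.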

| Structure (SMILES) | growth inhibition by drug alone (10 nM, time (day): 3) | growth inhibition by drug alone (10 nM, time (day): 4) | growth inhibition by drug alone (10 nM, time (day): 5) | growth inhibition by drug alone (10 nM, time (day): 6) | growth inhibition by drug alone (1000 nM, time (day): 3) | growth inhibition by drug alone (1000 nM, time (day): 4) | growth inhibition by drug alone (1000 nM, time (day): 5) | growth inhibition by drug alone (1000 nM, time (day): 6) |
| --- | --- | --- | --- | --- | --- | --- | --- | --- |
| Cc1ccccc1-n1c(Cn2cnc3c(N)ncnc32)nc2cccc(C)c2c1=O | 0.0494 | 0.000763 | 0.0122 | 0.0686 | 0.047 | 0.0488 | 0.0186 | 0.102 |
| CC(=O)Nc1ccc(OC[C@](C)(O)C(=O)Nc2ccc([N+](=O)[O-])c(C(F)(F)F)c2)cc1 [Andarine (GTX-007)] | 0.0764 | 0.0433 | -0.0579 | -0.0688 | 0.0614 | 0.0399 | -0.0394 | 0.0038 |
| CC1=C2C[C@H]3[C@@H](CC=C4C[C@@H](O)CC[C@@]43C)[C@@H]2CC[C@]12O[C@@H]1C[C@H](C)CN[C@H]1[C@H]2C [Cyclopamine] | 0.097 | 0.0521 | -0.0277 | -0.0904 | 0.00899 | 0.035 | -0.037 | -0.267 |
| Cc1cc2c(C(C)C)c(O)c(O)c(C=O)c2c(O)c1-c1c(C)cc2c(C(C)C)c(O)c(O)c(C=O)c2c1O [Gossypol] | -0.0803 | -0.0436 | -0.0537 | -0.0327 | -0.00328 | 0.00751 | 0.00351 | 0.0148 |
| CC(O)(CS(=O)(=O)c1ccc(F)cc1)C(=O)Nc1ccc(C#N)c(C(F)(F)F)c1 (stereo not given) [Bicalutamide (Casodex)] | 0.0907 | 0.0654 | -0.0744 | -0.0699 | -0.0505 | -0.00664 | -0.0598 | -0.262 |

From the supplement of paper PMC6897291
